Out of some 420,000 compounds screened, about 50,000 (12%) were called active. Inconclusive results (about 26%) are left out. Calls come from the whole dose curve; as a rule, active = well fitted inhibition curve with a large enough effect; inconclusive = small, poorly fitted or top-dose-only effect; inactive = flat fitted curve, though single readings scatter. The entries come from a sample that favours actives as a whole. Where a SMILES comes first, the peptide text is derived from it. Bridges are numbered along the chain shown (N, C = ends). [ ]: non-standard residue; d: D form. The star is where a group is joined. X4 = CC[C@H](C)CCCCC(=O)*; Dab = NCC[C@H](N)C(=O)O
experiment: qHTS for Inhibitors of human tyrosyl-DNA phosphodiesterase 1 (TDP1): qHTS in cells in presence of CPT; settings: chicken DT40 Tdp1-/-;hTDP1 cells + 20 nM CPT, ATP luminescence, 48 h; series mostly up to 46.2 µM; activity change, negative = growth inhibition: at the top concentration; note: nearly all actives have a fitted effect of over 55% in size
Method in brief: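 Chicken DT40 Tdp1-/- cells stably complemented with human TDP1 were seeded at 400 cells/well in medium containing 20 nM camptothecin, exposed to pin-transferred compounds, and grown at 37 °C for at least 48 hr. Viability was read as ATP luminescence.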
% is set by controls: 0 for no effect and ±100 for the full control effect; potency is the fitted concentration of half-maximal effect.

Structure (SMILES)	activity change, negative = growth inhibition	Potency
Cc1cccc(C)c1NC(=O)c1ccc(CN2CCc3ccccc3C2)cc1		20.6 µM (active)
CN(C)S(=O)(=O)c1ccc(N/C=C(\[N+](=O)[O-])S(=O)(=O)c2ccccc2)cc1	0.564% (inactive)	
CC(C)CC(=O)c1c[nH]c(C(=O)NCc2ccccc2)c1	12.3% (inactive)	
CCOc1cnc(-c2c(-c3ccccc3Cl)noc2C)o1	8.07% (inactive)	
CN(CC(=O)NC1CCCC1)S(=O)(=O)c1cnc[nH]1	-1.63% (inactive)	
CCOC(=O)c1c(S(=O)(=O)N2CCCC(C(=O)NCc3ccc(F)cc3)C2)c(C)n(CC)c1C (stereo not given)	-14.2% (inactive)	
Cc1cc(F)ccc1NS(=O)(=O)c1ccc(-n2cccn2)cc1		14.6 µM (active)
CCOC(=O)c1cnc(SCC(=O)NCc2ccco2)nc1N	-2.75% (inactive)	
Cc1ccc(-n2nc3c(=O)n(C(C)C(=O)NCc4ccc5c(c4)OCO5)nc(C)c3c2C)cc1 (stereo not given)		18.4 µM (active)
Cc1cccc(NC(=O)C2CCN(S(=O)(=O)c3c(C)noc3/C=C/c3ccco3)CC2)c1		16.4 µM (active)
CC1(C)OC(=O)C2=C(C[C@@H](C3CC3)O[C@H]2c2ccc(Cl)cc2)O1	-2.98% (inactive)	
COc1cccc(/C=C/C(=O)OCC(=O)N2CCCc3ccccc32)c1	10.1% (inactive)	
O=C1c2ccccc2C(=O)N1CCCCCCN1C(=O)c2ccccc2C1=O	-18% (inactive)	
O=C(NCCCn1ccnc1)C1CCCN(S(=O)(=O)c2cc(Cl)ccc2Cl)C1 (stereo not given)	-12.4% (inactive)	
COCCN1CCN(C(=O)c2sc3ncnc(NCC4CCCO4)c3c2C)CC1 (stereo not given)	6.09% (inactive)	
CC(C)Oc1ccc(/C=N/NC(=O)c2nnn(-c3nonc3N)c2CN(C)C2CCCCC2)cc1	-4.96% (inactive)	
COc1cccc(C(=O)Nc2ccc(NC(=O)c3ccco3)cn2)c1	-16.7% (inactive)	
Cc1cc(C(=O)NC2CCCc3c2cnn3-c2cccc(C)c2C)c(C)o1 (stereo not given)		13 µM (active)
CC[C@H](C)CCCCC(=O)N[C@@H](CCN)C(=O)N[C@H](C(=O)N[C@@H](CCN)C(=O)N[C@H]1CCNC(=O)[C@@H]([C@H](C)O)NC(=O)[C@H](CCN)NC(=O)[C@H](CCN)NC(=O)[C@H](CC(C)C)NC(=O)[C@@H](CC(C)C)NC(=O)[C@H](CCN)NC1=O)[C@@H](C)O (X4-[Dab]T[Dab][Dab][Dab][dL]L[Dab][Dab][dT]; lactam 4-C)	-18.2% [at 21.1 µM] (inactive)	
O=C(NCCCO)C(=O)Nc1c2c(nn1-c1ccccc1)CSC2	-5.46% (inactive)	
Cc1cc(S(=O)(=O)NCC(C)C)ccc1OCC(=O)NC1CC1	-1.97% (inactive)	
O=C(NNC(=O)C1CCN(c2ncccn2)CC1)c1ccccc1	-3.34% (inactive)	
Cc1ccc(CNC(=O)C(=O)c2cn(CC(=O)N3CCCC3)c3ccccc23)cc1	-29.5% (inactive)	
CNc1cc(-c2c(OC)cccc2OC)ncn1	-8.09% (inactive)	
OCCNc1nc(Nc2ccc(Cl)c(Cl)c2)nc2ccccc12		18.4 µM (active)

Structure (SMILES)	activity change, negative = growth inhibition	Potency
CNC(=O)COC(=O)c1cc(-c2ccc(OC)cc2)nc2ccccc12	-3.71% (inactive)	
COc1cc(-c2cccnc2)cc2c1OCCN(C(=O)Cc1csc(C)n1)C2	11.9% (inactive)	
CC(=O)CSc1nc(CCc2ccccc2)c(C#N)c(=O)[nH]1	-8.62% (inactive)	
CN(C)CCN=c1cc(-c2ccccc2)oc2ccc(Cl)cc12	1.27% (inactive)	
O=C(Nc1ccccc1Cl)NC1(C(=O)N2CCOCC2)CCCCC1	-8.94% (inactive)	
COc1ccc(N2CCN(C(=O)C3CCN(S(=O)(=O)c4ccc(C)cc4)CC3)CC2)cc1	-12.3% (inactive)	
CCCCC(O)(CCCC)C(=O)NN(C(=O)CCl)c1ccccc1		14.6 µM (active)
CC1(c2ccc3ccccc3c2)NC(=O)NC1=O (stereo not given)	-0.204% (inactive)	
Cc1nn(CCCC(=O)NCc2ccccc2Cl)c(=O)c2nccn12	0.154% (inactive)	
COC(=O)[C@]1(S(=O)(=O)c2ccccc2)C[C@@H]2ON=C(c3ccc(OC)cc3)[C@@H]2C1	-13.2% (inactive)	
Cc1cc(NC(=O)CSCC(=O)NC(C)c2ccccc2)no1 (stereo not given)	-4.29% (inactive)	
CCSc1nnc(SCC(=O)NNC(=O)c2ccccc2F)s1	-10.2% (inactive)	
COc1cc(/C=C/c2ccc(/C=C/c3cc(OC)c(OC)c(OC)c3)cc2)cc(OC)c1OC	-24.1% (inactive)	
C=CC[C@H](CC(=O)NCCO)C(=O)N[C@@H](COC(=O)[C@@H](CC=C)Cc1ccc(F)cc1)Cc1c[nH]c2ccccc12		29.1 µM (active)
Cc1ccc(NC(=O)CCOc2ccccc2)cc1S(=O)(=O)Nc1ccccc1Cl	-1.11% (inactive)	
Cc1c(C)n(Cc2ccc(Cl)cc2)c2ccc(C(=O)N3CCN(c4ccccc4F)CC3)cc12		18.4 µM (active)
O=C(NCCc1ccccc1)C1CC1	1.38% (inactive)	
CCOc1ccc(C2C(C#N)=C(N)N(N(C)C)C3=C2C(=O)CCC3)cc1 (stereo not given)	-4.52% (inactive)	
Cc1ccccc1OCCOc1ccc([N+](=O)[O-])cc1/C=N/n1cnnc1		1.16 µM (active)
CCCCNC(=O)CCn1nc(-c2ccc(Cl)cc2)ccc1=O	23.4% (inactive)	
Fc1ccccc1COc1cccc2cccnc12	6.88% (inactive)	
Cc1ccc(C(=O)N/C(=C\c2ccc(F)cc2)C(=O)NCCN2CCOCC2)cc1	2.67% (inactive)	
COc1ccc(CCNC(=O)CCCn2c(=O)c3ccccc3n(Cc3ccc(F)cc3Cl)c2=O)cc1OC	4.7% (inactive)	
C=Cn1c(C(=O)O)ccc1-c1ccc(OC)cc1	-3.64% (inactive)	
O=C(NCc1ccccc1)C(c1ccco1)N(C(=O)c1csnn1)c1ccccc1F (stereo not given)	-13% (inactive)	

Structure (SMILES)	activity change, negative = growth inhibition	Potency
O=C(NCC1CCCO1)c1cc2c(s1)CCCC2 (stereo not given)	-4.2% (inactive)	
Cc1oc(C)c2c(=O)cc(-c3ccc4c(c3)OCO4)cc(OC(=O)c3ccc(Cl)cc3)c12		20.6 µM (active)
O=C(Cc1ccccc1)N1N=C(c2ccncc2)CC1(O)C(F)(F)F (stereo not given)	4.64% (inactive)	
COc1ccc2nc(Nc3nc(-c4ccncc4)cs3)sc2c1	-20% (inactive)	
Cc1ccc(CN(C)Cc2cc(=O)oc3cc(C)c(Cl)cc23)cc1	-11.4% (inactive)	
OC[C@@H]1CN(Cc2ccc(-c3ccccc3)cc2)C[C@H](n2cnc3c(NC4CCCC4)ncnc32)O1		1.03 µM (active)
COc1cc(OC)cc(C(=O)Nc2nnc(SCC(=O)NCC3CCCO3)s2)c1 (stereo not given)	-19.8% (inactive)	
Cc1ccc(S(=O)(=O)NCC(=O)Nc2ccc3c(c2)OCCO3)cc1	1.97% (inactive)	
COc1ccc(S(=O)(=O)N2CCC(C(=O)NCCC(=O)NCCc3cccc(F)c3)CC2)cc1	-23.3% (inactive)	
O=C(COC(=O)c1ccncc1)Nc1ccc2c(c1)OCO2	2.53% (inactive)	
CCOC(=O)c1c(C)[nH]c(C)c1C(=O)COC(=O)/C=C/c1cccc([N+](=O)[O-])c1		inactive
CCCNC(=O)c1ccc2c(c1)ncn2-c1ccc(C)cc1C		16.4 µM (active)
CCCNC(=O)C1(C)CCCN(Cc2c(C)nn(-c3ccccc3)c2C)C1 (stereo not given)	-11.8% (inactive)	
CCOc1cccc(NC(=O)CC#N)c1	11% (inactive)	
COCCN1C(=O)C(=O)/C(=C(/O)c2ccc(S(=O)(=O)N3CCOCC3)cc2)C1c1ccc(O)c(OC)c1 (stereo not given)	2.61% (inactive)	
Cc1ccc(NC(=O)Cn2nnc(C(=O)NCc3ccco3)c2N)c(C)c1	-3.92% (inactive)	
Cc1ccc(C)c(NC(=O)CSc2nc3c(oc4ccccc43)c(=O)n2-c2ccccc2)c1		14.6 µM (active)
Cc1c(CCC(=O)O)c(=O)oc2c(C)c(OCc3ccccc3Cl)ccc12	7.19% (inactive)	
CC(=O)c1ccc(-c2nnc(CCC(=O)N(C)Cc3cnc4ccccn34)o2)s1	0.834% (inactive)	
CCOc1cc(/C=C(/C#N)c2ccc(Cl)cc2)cc(Cl)c1OCC(=O)O	-4.71% (inactive)	
CC(C)Cn1c(N)c(C(=O)COC(=O)CN2C(=O)C3CC=CCC3C2=O)c(=O)n(C)c1=O (stereo not given)		16.4 µM (active)
Cc1cc(OC(C)C(=O)Nc2ccc(S(=O)(=O)Nc3onc(C)c3C)cc2)cc(C)c1Cl (stereo not given)	5.33% (inactive)	
O=C(NNC(=O)c1ccc2ccccc2c1)c1ccc(Cl)cc1	-9.35% (inactive)	
O=C(C=CC(=O)Nc1ccc(F)cc1F)Nc1ccc(F)cc1F	4.15% (inactive)	
Cc1ccc(C)c2sc(NC(=O)c3ccc(S(=O)(=O)N4CCCC4)cc3)nc12		29.1 µM (active)

Structure (SMILES)	activity change, negative = growth inhibition	Potency
CCCC(=O)N(CCN1CCOCC1)c1nc2ccc(OCC)cc2s1	-19.4% (inactive)	
CC(OC(=O)c1cccc(S(=O)(=O)N2CCOCC2)c1)C(=O)NCC1CCCCC1 (stereo not given)	-12.7% (inactive)	
O=C(CSc1ccc(Cl)cc1)NC1CC1	-22.6% (inactive)	
CC(OC(=O)c1cc2ccccc2[nH]1)C(=O)N(C)c1ccccc1 (stereo not given)	-28.6% (inactive)	
COc1ccc(N2c3ccccc3CN(Cc3ccccc3)[C@@H](C)[C@H]2Cc2ccc(-c3ccccc3)cc2)cc1		23.1 µM (active)
CC(=O)Nc1ccc(N2C(=O)C3C4C=CC(CC4)C3C2=O)cc1 (stereo not given)	-1.89% (inactive)	
Cc1ccccc1Nc1c([N+](=O)[O-])ccc2nonc12	5.39% (inactive)	
COC(=O)C1(C(=O)OC)C/C=C\CN(S(=O)(=O)c2ccccc2[N+](=O)[O-])CCC1	-27.1% (inactive)	
O=C(Nc1ccc(Cl)cc1)Nc1ccc(Oc2cccnc2)nc1		18.4 µM (active)
C/C(Cc1ccccc1)=N\NC(=O)CNC(=O)c1cccc(Br)c1	0.991% (inactive)	
O=C1NC[C@H](CCCCN2C[C@H](Cc3ccc(O)cc3)N(CCc3ccccc3)C(=O)C2=O)N(CCc2ccccc2)C1=O	6.06% (inactive)	
O=C1NNC(c2ccccc2)=N/C1=C\c1ccc(Cl)cc1	8.6% (inactive)	
COc1cc(/C=C2/C(=O)NN(c3ccc(F)cc3)C2=O)cc([N+](=O)[O-])c1O	-6.31% (inactive)	
Cc1ccc2c(=O)cc(C(=O)Nc3sc4c(c3C(=O)NCc3cccnc3)CCCC4)oc2c1	3% (inactive)	
CCOc1cc(CNCc2ccccn2)ccc1OCC(=O)NC(C)(C)C	-87.9% (inactive)	
COC(=O)C1CC2=C(CC(C)(C)CC2=O)N(c2ccccc2)C1=O (stereo not given)	-3.49% (inactive)	
O=S(=O)(Nc1ccc(Cl)cn1)c1cnc(Cl)c(Br)c1	-18.1% (inactive)	
O=C(COc1ccc(Cl)cc1)NC(=S)Nc1ccccc1N1CCOCC1	8.34% (inactive)	
COc1ccccc1N1CCN(CCN2C(=O)c3ccccc3C(C)(C)C2=O)CC1		14.6 µM (active)
O=C(CSc1ncn[nH]1)NCc1ccc2c(c1)OCO2	11.8% (inactive)	
O=C(N/N=C/c1cc2c(cc1Br)OCO2)C1COc2ccccc2O1 (stereo not given)	-12.4% (inactive)	
COc1cc(OC)cc(C(=O)NCCCn2ccnc2)c1	28.8% (inactive)	
N#CC(Cc1cc2ccccc2n1S(=O)(=O)c1ccccc1)OCc1ccccc1 (stereo not given)	-17.2% (inactive)	
O=C(CN1C(=O)NC2(CCCCC2)C1=O)N1CCN(C(=O)c2cccs2)CC1	9.19% (inactive)	
Cc1cc(=O)oc2cc(OCC(=O)Nc3nnc(C4CC4)s3)ccc12	1.7% (inactive)	

— PubChem BioAssay AID686979 (National Center for Advancing Translational Sciences (NCATS), 2013)
